From PubChem BioAssay
A selection: hits, their analogues and other compounds. The true share with any hit is near 20%.
HCMV inh – human cytomegalovirus inhibition. HFF cells, HCMV-luciferase reporter, 72 h; active compounds read low. activity change, negative = inhibition, % at 57.5 µM. hit rate 4.5% among 410,000. AID 1259415; in the data active = activity change below about -60%; inconclusive = no clear call, values can overlap the other calls; inactive = above about -39%; note: % is set by controls: 0 for no effect and ±100 for the full control effect
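HFF cells seeded 16 h at 37C, treated with compounds, infected with luciferase-reporter HCMV at MOI 1 PFU/cell; luciferase read at 72 h post infection, normalized to buffer-only and Salinomycin controls.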
Cycloheximide cs – affects cycloheximide protein synthesis inhibition readout, counter-screen; cell reporter, cycloheximide protein synthesis inhibition counterscreen; max response, %; hit rate 12% among 300,000; AID 2314; in the data active = max response mostly above about 13%, no sharp cut-off; inactive = mostly below about 14%; note: read at 38.3 µM for the half of the compounds with a filed dose; 0% is about no effect
Pf growth 96h – P. falciparum growth inhibition at 96 hour, primary screen for plastid delayed-death inhibitors | P. falciparum luciferase reporter growth, 96 h | Potency, µM (series often up to 28.7 µM), inactives show at the highest dose activity change, negative = inhibition, actives largely listed as inhibitors | hit rate 6.9% among 320,000; note: potency is the fitted concentration of half-maximal effect; % is set by controls: 0 for no effect and ±100 for the full control effect
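Parasite growth measured via integrated firefly luciferase reporter in P. falciparum. Infected erythrocytes at 2% hematocrit, 0.05% parasitemia final were treated 96 hours at 37 C under 5% CO2, and luminescence was read.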
Pf growth 48h – inhibits P. falciparum growth in the first generation, 48 h; P. falciparum luciferase growth in erythrocytes, 48 h; Potency, µM (doses to about 28.7 µM), for inactives: at the top dose activity change, negative = inhibition, hits mostly inhibitors; hit rate 5.9% among 310,000; AID 504832; note: potency is the fitted concentration of half-maximal effect; % is set by controls: 0 for no effect and ±100 for the full control effect
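Cell-based growth assay: transgenic P. falciparum expressing firefly luciferase, cultured in red cells within RPMI 1640 containing 0.5% w/v Albumax, 24 mM bicarbonate and gentamycin. A drop in luciferase activity indicates inhibition.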
Shiga inhibitor – blocks Shiga toxin action in Vero cells | hit rate 9.2% among 290,000 | Vero cells, Shiga toxin protein synthesis inhibition reporter | inhibition, % at 38.7 µM; in the data active = inhibition mostly above about 28%, no sharp cut-off; inactive = mostly below about 43%; note: 0% is about no effect
* marks the source's active call; other numbers are inactive results; ? = inconclusive; nt = no result shown. Unless noted, calls come from the whole dose curve; as a rule, active = well fitted inhibition curve with a large enough effect; inconclusive = small, poorly fitted or top-dose-only effect, or another doubt; inactive = no such curve, though single readings can be large or run the other way.

SMILES | HCMV inh | Cycloheximide cs | Pf growth 96h | Pf growth 48h | Shiga inhibitor
O=C(CCC1CCCCC1)Nc1ccccc1C(=O)N1CCOCC1 | 3 | 1 | -13% | 0% | 11
O=C(CSc1ccc([N+](=O)[O-])cn1)Nc1ccc2[nH]c(=O)[nH]c2c1 | -12 | -1 | 4.7µM* | 11% | -15
COc1ccc(C)cc1NC(=O)N1CCC(CO)(CC2CCCCO2)CC1 (stereo not drawn) | -39 | -3 | ? | -6% | 11
COc1ccccc1NS(=O)(=O)c1ccc(Cl)c(NC(=O)CN2C(=O)c3ccccc3C2=O)c1 | -13 | -2 | ? | 21% | 0
COc1ccccc1NS(=O)(=O)c1ccc(N/N=C/c2c(C)nn(-c3ccccc3)c2N2CCCC2)c([N+](=O)[O-])c1 | -40 | -3 | ? | 3.3µM* | 4
COc1ccc(CCNC(=O)c2cc(-c3ccc(C)c(C)c3O)n[nH]2)cc1OC | -37 | 11 | 15µM* | nt | 6
CCCCN1C(=O)/C(=C2/Sc3ccccc3N2C)S/C1=N\c1ncn[nH]1 | -78* | 15 | 40% | 7.4µM* | 9
COc1ccc(C2CC(=O)c3c(C)nc(N4CCN(C=O)CC4)nc3C2)c(OC)c1 (stereo not drawn) | -23 | nt | nt | nt | nt
COc1ccccc1Nc1c2c(nc3ccc(NC(=O)c4ccc(OC)c(OC)c4)cc13)CCCC2 | -99* | nt | nt | nt | nt
CN(C(=O)C1CCN(S(=O)(=O)c2cccs2)CC1)C1CCCCC1 | -27 | 2 | 1.7µM* | -16% | 28
Cc1cccc(-n2ncc3c(N4CCCCCC4)ncnc32)c1 | -61* | nt | nt | nt | nt
COc1ccc(C(=O)C2CCN(CC(=O)NCc3ccccc3)CC2)cc1 | 8 | -2 | 12% | -12% | -7
COc1ccccc1-c1cc2nc(-c3ccccc3)cc(N3CCN(C(=O)c4ccoc4)CC3)n2n1 | -103* | nt | nt | nt | nt
C[C@H]1NC(=O)[C@@]2(C)[C@@H](c3ccccc3)[C@H]3COc4ccccc4[C@@H]3N2C1=O | -4 | nt | 25% | 14% | nt
CC[C@H](C)[C@H](NC(=O)[C@H](CO)NC(=O)[C@H](CC(C)C)NC(=O)[C@H](CO)NC(=O)[C@@H]1CCCN1C(=O)[C@H](CC(N)=O)NC(=O)[C@@H](N)CC(=O)O)C(=O)N[C@@H](CC(=O)O)C(=O)N[C@@H](CC(C)C)C(=O)N[C@H](C(=O)N[C@@H](Cc1ccccc1)C(=O)N[C@@H](Cc1cnc[nH]1)C(=O)N[C@@H](CC(C)C)C(=O)N[C@@H](CC(C)C)C(=O)N[C@@H](CCCNC(=N)N)C(=O)N[C@H](C(=O)N[C@@H](CC(C)C)C(=O)N[C@@H](CC(C)C)C(=O)N[C@@H](CCC(=O)O)C(=O)N[C@@H](CC(C)C)C(=O)N[C@@H](C)C(=O)N[C@@H](CCCNC(=N)N)C(=O)N[C@H](C(=O)N[C@@H](CCC(N)=O)C(=O)N[C@@H](CO)C(=O)N[C@@H](CCC(N)=O)C(=O)N[C@@H](CCCNC(=N)N)C(=O)N[C@@H](CCC(=O)O)C(=O)N[C@@H](CCCNC(=N)N)C(=O)N[C@@H](C)C(=O)N[C@@H](CCC(=O)O)C(=O)N[C@@H](CCC(N)=O)C(=O)N[C@@H](CC(N)=O)C(=O)N[C@@H](CCCNC(=N)N)C(=O)N[C@H](C(=O)N[C@H](C(=O)N[C@@H](Cc1ccccc1)C(=O)N[C@@H](CC(=O)O)C(=O)N[C@@H](CO)C(=O)N[C@H](C(N)=O)C(C)C)[C@@H](C)CC)[C@@H](C)CC)[C@@H](C)O)[C@@H](C)O)[C@@H](C)O | nt | -7 | nt | nt | 17*
Cc1ccc(NC(=O)c2c(C)oc3ccc(O)c(CN4CCCCC4)c23)cc1 | -65* | nt | nt | nt | nt
Cc1cc(C)c(C#N)c(SCc2c(F)cccc2[N+](=O)[O-])n1 | 6 | 7 | -11% | ? | -10
O=C(NCC1CCCO1)c1ccc(/C=N/O)nc1 (stereo not drawn) | -4 | -3 | 15µM* | 0% | -10
Cc1ccc(N2CCN(C(CCc3ccccc3)C(=O)Nc3c(C)cccc3C)CC2)cc1 (stereo not drawn) | 123 | nt | nt | nt | nt
CCn1nc(C)cc1C(=O)N1CCCC(C(=O)c2ccc3ccccc3c2)C1 (stereo not drawn) | 0 | 0 | 7% | -5% | 10
CCN(CC)c1cc(Oc2ccccc2)ncn1 | 8 | 19* | nt | 27% | 73*
COc1ccccc1NC(=O)/C(=N/OCc1ccc(F)cc1)C(C)=O | -14 | 1 | -7% | -13% | -14
O=C(c1ccccc1-c1nc(-c2ccc(Cl)cc2)no1)N1CCCC1 | 13 | 45* | nt | 56% | 74*
CCCCNc1ccc2c(c1)C1CC2CCN1C(=O)OCc1ccccc1 (stereo not drawn) | 87 | nt | nt | nt | nt
O=C(N/N=C/c1ccc(O)cc1)c1csc2c1CCCC2 | -29 | 47* | 19% | 18% | 57*
SMILES | HCMV inh | Cycloheximide cs | Pf growth 96h | Pf growth 48h | Shiga inhibitor
Cc1ccc(N2C(=O)CSC23C(=O)N(CC(=O)NCCc2ccccc2)c2ccccc23)cc1C (stereo not drawn) | 6 | nt | nt | nt | nt
CCC(C)S(=O)(=O)c1oc(-c2ccc(F)cc2)nc1S(=O)(=O)c1ccc(F)cc1 (stereo not drawn) | -100* | nt | nt | nt | nt
C[C@@H](CN1CCC(Cc2ccccc2)CC1)[C@@H](O)c1ccc(O)cc1 | 80 | nt | -14% | ? | nt
O=C(Nc1ccc(Cl)cc1)OCc1cc(-c2ccccc2Cl)on1 | 25 | -2 | 19% | 36% | 5
Cc1ccc(C)c(NC(=O)c2cc(S(=O)(=O)N3CCCc4ccccc43)ccc2F)c1 | -62* | nt | nt | nt | nt
O=[N+]([O-])c1ccc(/C=N\N2CCN(c3ccc(Cl)cc3)CC2)cc1 | -32 | -1 | 60% | 58% | 12
CCn1c2ccccc2c2cc(N)ccc21 | -34 | 8 | 12µM* | ? | -8
C#CCOCCOCCOCCNc1nc(N2CCN(C(=O)CCCCCCCCCCNC(=O)Cn3cc(CCCCCN)nn3)CC2)nc(N2CCN(C(=O)CCCCCCCCCCNC(=O)[C@@H](CCC(=O)O)n3cc(CCCCCN)nn3)CC2)n1 | nt | nt | ? | 13µM* | nt
COc1ccccc1CCC(=O)Nc1ccc2c(c1)c(=O)n(C)n2-c1cccs1 | -84* | nt | nt | nt | nt
